Most compounds without a hit are left out; they make up all but 2.7% or so of the library.
Shn3 3UTR inh – inhibitors of Schnurri-3 3'UTR reporter in osteoblasts; AID 588674; Clone20 osteoblast Shn3 3'UTR firefly luciferase, 24 h; inhibition, % at 12.5 µM; 0.52% of 360,000 active;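 active = mean inhibition of at least 75% with every replicate also reaching 75%; inconclusive = mean inhibition at least 75% but some replicate below; inactive = mean inhibition below 75%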
KKLEB cytotox – reduces viability of KKLEB cystic fibrosis airway cells | KKLEB CF airway cells viability, ATPlite luminescence, overnight; hits give low values; cells stimulated with P. aeruginosa culture filtrate | activity change (cytotoxicity), % at 5 µM | 0.36% of 360,000 active | AID 602141;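 active = corrected activity change at or below -50% at 5 µM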
Peg3 prom inh-1 – Peg3 promoter activity inhibition; 1.7% of 360,000 active; AID 588405; HeLa PEG-Prom luciferase reporter, luminescence, overnight; inhibition, % at 20 µM;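 active = inhibition of at least 50% at 20 µM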
TRPM1 prom inh – reduces MITF-dependent TRPM1 promoter luciferase signal | SK-MEL-5 TRPM1 promoter luciferase, 24 h | inhibition, % at 12.5 µM | 0.83% of 330,000 active | AID 488899;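 active = mean inhibition across replicates of 60% or more, whatever share of single replicates reaches that level; inconclusive = some that reach 60%, reason not given; inactive = mean inhibition across replicates below 60%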
HIF-2a block – blocks HIF-2a reporter activity. inhibition, % at 18.8 µM. 786-0 RCC cells HIF-2a reporter, luciferase luminescence, overnight. 0.72% of 360,000 active;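 active = inhibition of the luminescence signal of 40% or more relative to plate controls, in a single-dose primary screen at 18.75 µM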
CF NFkB inh – blocks PAF-induced NF-kB reporter in cystic fibrosis cells | KKLEB NF-kB-GFP reporter, GFP fluorescence overnight | inhibition, % at 5 µM | 0.86% of 360,000 active | AID 588850;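 active = at least 50% inhibition at 5 µM, scaled per plate between neutral and stimulator controls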;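 also: PAF is a Pseudomonas aeruginosa culture filtrate used as stimulus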
Peg3 prom inh-2 – Peg3 promoter inhibition confirmation. shares compounds with Peg3 prom inh-1. HeLa PEG-Prom luciferase reporter, luminescence, overnight. inhibition, % at 20 µM. 84% of 1,300 active. AID 602417;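 active = at 20 µM dose, 40% or more inhibition averaged across four replicates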
Large screens that a line does not name were inactive (follow-up assays come after a bar, where shown).

CN1CCN(c2ccc(NC(=O)N3CCc4ccccc43)cc2)CC1	Peg3 prom inh-1 58, TRPM1 prom inh inconclusive | Peg3 prom inh-2 51
CCCNC(=O)C1(C)CCCN(Cc2ccc(-c3ccccn3)cc2)C1 (stereo unspecified)	none (no result: TRPM1 prom inh)
O=C(CCc1nnc(Cc2ccc(-c3ccccc3)cc2)o1)NCCc1ccccn1	none
COc1ccc(/C=C2/SC(=S)N(CCCC(=O)Nc3ccccc3C(=O)O)C2=O)cc1	HIF-2a block 91
Cc1ccc2nc(-c3ccc(O)c(O)c3)cn2c1	Shn3 3UTR inh 90
CCCCn1c(N)c(N(CC(C)C)C(=O)c2cc(Br)c(Br)s2)c(=O)[nH]c1=O	Peg3 prom inh-1 81 | Peg3 prom inh-2 41
C[C@@H]1[C@H]2[C@@H]3CC[C@@H](C3)[C@H]2CN[C@H]1c1cn(Cc2ccccc2)c2ccccc12	Peg3 prom inh-1 71 | Peg3 prom inh-2 54
Cc1cccc(C(O)c2ncc(-c3ccccc3)[nH]2)c1C (stereo unspecified)	none (no result: TRPM1 prom inh)
Cc1ccnc(NC(c2ccccc2)c2ccc3cccnc3c2O)c1 (stereo unspecified)	none
Cc1ccc(S(=O)(=O)N(C(=O)c2ccncc2)c2ccc(OC(=O)c3ccncc3)c3ccccc23)cc1	none
CC(/C=C/c1ccccc1)=N/NC(=O)c1cc([N+](=O)[O-])cc([N+](=O)[O-])c1	Peg3 prom inh-1 51 | Peg3 prom inh-2 51
COc1cc(C=NO)nc(-c2ccccn2)c1	Shn3 3UTR inh 93.0, Peg3 prom inh-1 52.2, TRPM1 prom inh 79.2 | Peg3 prom inh-2 64.6
Cc1sc2ncnc(N/N=C/c3ccc(O)cc3)c2c1C	none
Nc1ncn([C@@H]2O[C@H](CO)[C@@H](O)[C@H]2O)c(=O)n1	Peg3 prom inh-1 72.0, TRPM1 prom inh 79.4 | Peg3 prom inh-2 49.6
C/C(=N\N(Cc1ccccc1)c1ccccc1)c1ccncc1	KKLEB cytotox -57, CF NFkB inh 58
CCOC(=O)C1(C)CCCN(C(=O)c2ccc(OC)cc2OC)C1 (stereo unspecified)	none (no result: TRPM1 prom inh)
COc1ccc(C(=O)NC(C)c2ccccc2)cc1Br (stereo unspecified)	none
NC1=C(Br)C(=O)c2ncccc2C1=O	Shn3 3UTR inh 97, KKLEB cytotox -64, Peg3 prom inh-1 102, TRPM1 prom inh 94, HIF-2a block 83, CF NFkB inh 79 | Peg3 prom inh-2 99
Cc1ccc(S(=O)(=O)N2CC3(O)CN(C(=O)OC(C)C)N(C(=O)OC(C)C)CC3(OC(=O)NCc3ccccc3)C2)cc1 (stereo unspecified)	none (no result: TRPM1 prom inh)
Cc1ccc(C(C(=O)NCC2CCCO2)N(Cc2ccccc2)C(=O)c2ccc(-c3ccccc3)[nH]2)o1 (stereo unspecified)	none
Cc1cc(NC(c2ccc(Cl)cc2)c2ccc3cccnc3c2O)no1 (stereo unspecified)	Shn3 3UTR inh 88.7, Peg3 prom inh-1 52.8, TRPM1 prom inh 77.6 | Peg3 prom inh-2 63.2
COCCN1C(=O)CN(S(C)(=O)=O)CC1(C)C(=O)NC(C)C (stereo unspecified)	none (no result: Shn3 3UTR inh, KKLEB cytotox, Peg3 prom inh-1, TRPM1 prom inh, CF NFkB inh)
CCOC(=O)C1=C(C)N(CCCC(=O)O)C(=O)NC1c1ccccc1 (stereo unspecified)	none
COc1ccc(NC(=O)c2c(Nc3ccccc3)sc(C(=O)c3ccc(F)cc3)c2N)cc1	KKLEB cytotox -53
OC[C@@H]1CN(Cc2ccccc2)C[C@H](n2cnc3c(NCc4ccncc4)ncnc32)O1	none (no result: TRPM1 prom inh)
O=C(C[C@H]1C[C@H](C(=O)N2CCCCC2)[C@@]2(CCc3ccccc3)c3[nH]c4ccc(Cl)cc4c3CCN2C1=O)NCCc1ccccn1	Peg3 prom inh-1 69.3 | Peg3 prom inh-2 88.0
O=C(COC(=O)c1ccccc1NCCO)NCc1cccs1	none
CN(C)CC1CCC/C(=C/c2ccc(Cl)cc2)C1=O (stereo unspecified)	Peg3 prom inh-1 96, TRPM1 prom inh 81 | Peg3 prom inh-2 98
CCCSCCCNC(=O)Cn1nc(CC)n2c(cc3c(OC)cccc32)c1=O	Peg3 prom inh-1 54 (no result: TRPM1 prom inh) | Peg3 prom inh-2 inactive
CC(C)c1ccc(CN2CCC2(C)C(=O)Nc2cccc(Oc3ccccc3)c2)cc1 (stereo unspecified)	none (no result: TRPM1 prom inh)
O=C(COC(=O)c1cnc(Cl)c(Cl)c1)c1ccc(F)cc1	none
COc1ccc(-c2sc3ccccc3c2-c2ccc(OCCN3CCCCC3)cc2)cc1	Peg3 prom inh-1 96 | Peg3 prom inh-2 79
Cc1[nH]nc(S(=O)CC(=O)O)c1[N+](=O)[O-] (stereo unspecified)	Peg3 prom inh-1 51 | Peg3 prom inh-2 inactive
COc1ccc(C(OCC(O)CNCCc2ccccc2)c2ccc(OC)cc2)cc1 (stereo unspecified)	none
CC1=CC(C)[C@H](/C=N/n2c(=O)[nH]c3c([nH]c4ccc(C)cc43)c2=O)C(C)C1 (stereo partly specified)	Peg3 prom inh-1 62 | Peg3 prom inh-2 inactive
COc1ccc(/C=C2/CCCC(CN(C)C)C2=O)cc1 (stereo unspecified)	Peg3 prom inh-1 98, TRPM1 prom inh 68 | Peg3 prom inh-2 99
O=C(CN1C(=O)S/C(=C\c2ccc(-c3cc(C(=O)O)ccc3Cl)o2)C1=O)Nc1ccc2c(c1)OCO2	none
O=C(Sc1cccc2cccnc12)c1ccccc1Br	Shn3 3UTR inh 99, Peg3 prom inh-1 59, TRPM1 prom inh 85 | Peg3 prom inh-2 47
Cc1ccc(C(=O)Nc2nc3ccccc3[nH]2)cc1	KKLEB cytotox -52, Peg3 prom inh-1 71, TRPM1 prom inh 73, HIF-2a block 63 | Peg3 prom inh-2 64
CCOc1ccc(OCc2cccc(C(=O)O)c2)cc1	Shn3 3UTR inh 88.7, Peg3 prom inh-1 100.0, TRPM1 prom inh 93.3, HIF-2a block 89.5 | Peg3 prom inh-2 95.6
O=S(=O)(c1ccc(Cl)cc1)N1CCN(Cc2ccc(O)c3ncccc23)CC1	Shn3 3UTR inh 88, Peg3 prom inh-1 52, TRPM1 prom inh 64 | Peg3 prom inh-2 56
CCOc1ccc(/C=C2\CCc3ccccc3C2=O)cc1	none
Nc1[nH]c(C(=O)c2ccccc2)c(-c2ccc(F)cc2)c1C(=O)NCc1ccccc1	none (no result: Shn3 3UTR inh, KKLEB cytotox, Peg3 prom inh-1, TRPM1 prom inh, CF NFkB inh)
Cc1c(CN2CCC(CO)(CCOc3ccccc3)CC2)[nH]c2c(Cl)cccc12	Peg3 prom inh-1 99 | Peg3 prom inh-2 99
O=C(CN1CC(=O)Oc2ccccc21)OCC(=O)c1cccc(Br)c1	none
COc1ccc(C(NC(=O)C(C)C)c2ccc3cccnc3c2O)cc1 (stereo unspecified)	Shn3 3UTR inh 94.8, Peg3 prom inh-1 60.7, TRPM1 prom inh 76.3 | Peg3 prom inh-2 65.9
CCC1(c2ccccc2)C(=O)N(C(=O)OC(C)(C)C)N1C(=O)OC(C)(C)C (stereo unspecified)	none
Cc1ccc2ccc(C(Nc3ccccc3)c3ccc(C(C)C)cc3)c(O)c2n1 (stereo unspecified)	none (no result: Shn3 3UTR inh, KKLEB cytotox, Peg3 prom inh-1, TRPM1 prom inh, CF NFkB inh)
COc1cc(CNc2ncnc3c2ncn3[C@H]2CN(CCN3CCOCC3)C[C@@H](CO)O2)cc(OC)c1OC	none (no result: TRPM1 prom inh)
CN(C)c1ccc(/C=C/c2ccc3ccccc3n2)cc1	Shn3 3UTR inh 88.3, KKLEB cytotox -79.7, Peg3 prom inh-1 88.5, TRPM1 prom inh 72.2, HIF-2a block 76.1 | Peg3 prom inh-2 67.9
CCOC(=O)c1ccc(NC(=O)C2CCCN(S(=O)(=O)c3ccc(F)cc3)C2)cc1 (stereo unspecified)	Peg3 prom inh-1 74 | Peg3 prom inh-2 56
